Rows were chosen to be rich in hits. Some 19% of all compounds tested hit in one or more screens of this group.
HT1080NT lethal: qHTS for induction of synthetic lethality in tumor cells producing 2HG: qHTS for the HT-1080-NT fibrosarcoma cell line; 360,000 tested, 1.6% active; HT-1080-NT fibrosarcoma viability, CellTiter-Glo ATP luminescence, 48 h; AID 686970, 2013; Potency, µM (series often up to 46.1 µM), inactives show at the top dose activity, negative = less viability, usual class: cytotoxic;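 note: NT is the 2HG producing partner of a matched IDH1 knockdown line; potency is the fitted concentration of half-maximal effect; 0% = DMSO-treated cells and -100% = media-only wells without cells; nearly all actives have a fitted effect of over 55% in size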
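750 cells/well, RPMI + 5% FBS; 2 h settle, compound pin-transfer, 48 h at 37 degrees C. CellTiter-Glo 10 min RT, luminescence. Normalized to DMSO and media-only wells.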
TDP1 cell noCPT: qHTS for Inhibitors of human tyrosyl-DNA phosphodiesterase 1 (TDP1): qHTS in cells in absence of CPT | DT40 Tdp1-/- hTDP1 cells, no CPT, ATP luminescence, 48 h | Potency, µM (titrated, usually from 46.2 µM), without a hit: at the highest dose activity change, negative = growth inhibition, most hits filed as inhibitors | 420,000 tested, 15% active; note: potency is the fitted concentration of half-maximal effect; nearly all actives have a fitted effect of over 55% in size
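Camptothecin absent (DMSO only). Human TDP1-complemented DT40 knockout cells, 400 cells/well, 37 °C for minimum 48 hr; ATP measured via CellTiter-Glo, 30 min dark incubation, luminescence.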
IL-1B inflam inh: qHTS for Inhibitors of Inflammasome Signaling: IL-1-beta AlphaLISA Primary Screen. 360,000 tested, 4.7% active. THP-1 LPS/ATP IL-1B secretion, AlphaLISA, 16 h; active compounds read low. activity change, % at 57.5 µM; in the data active = activity change below about -50%; inconclusive = mostly about -30% to -49%
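Secreted IL-1B measured by AlphaLISA bead assay after 16 h compound exposure of THP-1 cells; compounds (final up to 57.5 uM) added 1 h before LPS (250 ng/mL) and ATP (1.25 mM) stimulation; lower signal means less secretion.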
DT40 TDP1 CPT: qHTS for Inhibitors of human tyrosyl-DNA phosphodiesterase 1 (TDP1): qHTS in cells in presence of CPT. chicken DT40 Tdp1-/-;hTDP1 cells + 20 nM CPT, ATP luminescence, 48 h. Potency, µM (titrated, usually from 46.2 µM), for the others: at the highest dose activity change, negative = growth inhibition, actives largely listed as inhibitors. 420,000 tested, 12% active; note: potency is the fitted concentration of half-maximal effect; nearly all actives have a fitted effect of over 55% in size
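Chicken DT40 Tdp1-/- cells stably complemented with human TDP1 were seeded at 400 cells/well in medium containing 20 nM camptothecin, exposed to pin-transferred compounds, and grown at 37 °C for at least 48 hr. Viability was read as ATP luminescence.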
ELG1 DNA repair: qHTS screen for small molecules that inhibit ELG1-dependent DNA repair in human embryonic kidney (HEK293T) cells expressing luciferase-tagged ELG1 | 330,000 tested, 2.3% active | Potency, µM (doses to about 46.1 µM), for the others: top-dose activity change, negative = inhibition, usual class: inhibitors | AID 504467, 2011 | HEK293T ELG1-luciferase reporter, luminescence, 16 h; DNA damage induced by 5-fluorouridine; note: potency is the fitted concentration of half-maximal effect; nearly all actives have a fitted effect of over 55% in size
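Quantitative HTS, concentration-response format. 2,000 cells/well co-treated with 5-fluorouridine and compound, 16 hr in 5% CO2 at 37 °C; ONE-Glo luminescence read after 30 min.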
HT1080 IDH1KD tx: qHTS for induction of synthetic lethality in tumor cells producing 2HG: qHTS for the HT-1080-IDH1KD cell line. HT-1080 IDH1 knockdown viability, ATP luminescence, 48 h. Potency, µM (top dose mostly 46.1 µM), for inactives: top-dose activity, negative = toxicity, usual class: cytotoxic. 360,000 tested, 2% active. AID 686971, 2013;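 note: potency is the fitted concentration of half-maximal effect; 0% = DMSO wells and -100% = cell-free medium wells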
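% activity derives from luminescence (CellTiter-Glo), normalised to DMSO and no-cell wells. HT-1080-IDH1KD cells, 750/well, had 48 h compound exposure at 37 °C.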
ELG1 FLuc counter: qHTS screen for small molecules that inhibit ELG1-dependent DNA repair: Hit Confirmation in Cell-Based Luciferin Assay | shares compounds with ELG1 DNA repair | cell-free firefly luciferase luminescence counter-screen, ViewLux | AID 624247, 2012 | Potency, µM (top dose mostly 46.1 µM), for the others: at the top dose activity change, negative = inhibition, most hits filed as inhibitors | 350 tested, 3% active; note: potency is the fitted concentration of half-maximal effect
ELG1 Luc conf: HTS assay for small molecules that inhibit ELG1-dependent DNA repair in human embryonic kidney (HEK293T) cells expressing luciferase-tagged ELG1: Hit Confirmation. Potency, µM (titrated, usually from 46.1 µM), without a hit: at the highest dose activity change, negative = inhibition, actives largely listed as inhibitors. shares compounds with ELG1 DNA repair. 670 tested, 68% active. HEK293T ELG1-luciferase levels, luminescence; cells co-treated with 5-fluorouridine; note: potency is the fitted concentration of half-maximal effect; nearly all actives have a fitted effect of over 55% in size
Target sequence (Q96QE3 whole entry, looked up): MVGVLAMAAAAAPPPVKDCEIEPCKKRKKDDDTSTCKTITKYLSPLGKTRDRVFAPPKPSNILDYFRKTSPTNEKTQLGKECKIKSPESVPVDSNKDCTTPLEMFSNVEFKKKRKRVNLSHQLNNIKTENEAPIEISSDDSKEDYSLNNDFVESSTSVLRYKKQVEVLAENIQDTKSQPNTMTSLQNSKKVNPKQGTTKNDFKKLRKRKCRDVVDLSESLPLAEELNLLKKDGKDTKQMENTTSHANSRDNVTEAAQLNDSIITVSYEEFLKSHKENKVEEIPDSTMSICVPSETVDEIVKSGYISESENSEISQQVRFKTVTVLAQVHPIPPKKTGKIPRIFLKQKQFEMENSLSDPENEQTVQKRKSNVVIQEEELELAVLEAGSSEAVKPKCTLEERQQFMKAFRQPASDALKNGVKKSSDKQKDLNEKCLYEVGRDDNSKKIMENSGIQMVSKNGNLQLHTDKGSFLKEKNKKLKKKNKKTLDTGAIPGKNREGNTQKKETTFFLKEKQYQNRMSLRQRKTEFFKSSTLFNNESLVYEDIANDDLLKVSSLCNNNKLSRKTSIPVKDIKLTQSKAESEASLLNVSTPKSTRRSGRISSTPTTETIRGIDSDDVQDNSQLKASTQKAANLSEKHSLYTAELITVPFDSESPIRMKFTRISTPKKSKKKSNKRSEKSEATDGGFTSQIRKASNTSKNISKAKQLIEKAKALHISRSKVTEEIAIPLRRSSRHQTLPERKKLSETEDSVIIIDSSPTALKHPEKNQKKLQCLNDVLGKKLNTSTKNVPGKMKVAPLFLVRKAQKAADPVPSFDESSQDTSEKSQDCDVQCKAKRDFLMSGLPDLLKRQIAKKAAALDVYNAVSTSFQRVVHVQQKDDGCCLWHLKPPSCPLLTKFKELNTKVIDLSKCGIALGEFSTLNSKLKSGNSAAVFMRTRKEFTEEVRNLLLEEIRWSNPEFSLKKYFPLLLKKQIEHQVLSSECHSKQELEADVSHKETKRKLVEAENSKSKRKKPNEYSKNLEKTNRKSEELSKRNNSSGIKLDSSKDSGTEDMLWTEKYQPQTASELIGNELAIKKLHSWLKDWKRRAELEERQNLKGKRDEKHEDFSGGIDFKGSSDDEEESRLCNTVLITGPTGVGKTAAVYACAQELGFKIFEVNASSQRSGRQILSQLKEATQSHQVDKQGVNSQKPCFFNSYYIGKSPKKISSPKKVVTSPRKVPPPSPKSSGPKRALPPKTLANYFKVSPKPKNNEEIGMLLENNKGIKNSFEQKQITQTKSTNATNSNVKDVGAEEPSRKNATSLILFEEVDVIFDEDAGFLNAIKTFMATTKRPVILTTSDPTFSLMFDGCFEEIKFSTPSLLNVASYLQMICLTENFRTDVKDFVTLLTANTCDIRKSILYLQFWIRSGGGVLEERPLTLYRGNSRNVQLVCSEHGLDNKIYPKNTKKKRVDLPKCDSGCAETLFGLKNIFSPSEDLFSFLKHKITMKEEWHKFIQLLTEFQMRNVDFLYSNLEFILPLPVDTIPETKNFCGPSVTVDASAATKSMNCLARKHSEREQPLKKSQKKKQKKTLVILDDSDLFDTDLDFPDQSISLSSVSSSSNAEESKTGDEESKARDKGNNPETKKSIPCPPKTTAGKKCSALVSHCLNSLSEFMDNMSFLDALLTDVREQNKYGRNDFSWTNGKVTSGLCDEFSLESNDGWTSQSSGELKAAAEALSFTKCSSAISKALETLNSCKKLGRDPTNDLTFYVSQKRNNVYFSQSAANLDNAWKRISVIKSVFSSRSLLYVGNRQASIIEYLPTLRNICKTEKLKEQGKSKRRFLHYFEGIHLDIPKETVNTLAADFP
ELG1 MMS Luc: MMS-stimulated human ELG1 repair inhibition, confirmed; shares compounds with ELG1 DNA repair; HEK293T luciferase-tagged ELG1 level, MMS stimulated; Potency, µM (highest dose often 46.1 µM), without a hit: top-dose activity change, negative = inhibition, most hits filed as inhibitors; 670 tested, 53% active; AID 624249; note: potency is the fitted concentration of half-maximal effect; nearly all actives have a fitted effect of over 60% in size
ELG1 5FU viab: qHTS screen for small molecules that inhibit ELG1-dependent DNA repair: Hit Confirmation with 5FU Viability; shares compounds with ELG1 DNA repair; cell viability with 5-FU, ELG1-dependent repair; 670 tested, under 10 active; Potency, µM (highest dose often 46.1 µM), inactives show at the top dose activity change, negative = viability loss, hits mostly cytotoxic; AID 624250, 2012;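 note: ELG1-luc HEK293T cells cotreated with 5-fluorouridine at 10 µM final; potency is the fitted concentration of half-maximal effect; viability measured 16 h after compound addition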
ELG1 MMS cell: qHTS screen for small molecules that inhibit ELG1-dependent DNA repair: Hit Confirmation with MMS Viability. 670 tested, 33% active. shares compounds with ELG1 DNA repair. Potency, µM (highest dose often 46.1 µM), for the others: top-dose activity change, negative = viability loss, usual class: cytotoxic. Cell viability with MMS, ELG1-dependent DNA repair;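 note: ELG1-luc HEK293T cells co-treated with 10 µM MMS; potency is the fitted concentration of half-maximal effect; viability read 16 h after compound addition; nearly all actives have a fitted effect of over 60% in size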
ELG1 unstim viab: qHTS screen for small molecules that inhibit ELG1-dependent DNA repair: Hit Confirmation with Unstimulated Viability Assay | Potency, µM (top dose mostly 45.9 µM), inactives show top-dose activity change, negative = loss of viability, most hits filed as cytotoxic | cell viability counter-screen, unstimulated, luminescence | 900 tested, 8% active | shares compounds with ELG1 DNA repair | AID 624252, 2012;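 note: potency is the fitted concentration of half-maximal effect; compound exposure lasted 16 hours before reading; nearly all actives have a fitted effect of over 55% in size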
FLuc biochem: qHTS screen for small molecules that inhibit ELG1-dependent DNA repair: Hit Confirmation in Biochemical Luciferin Assay. shares compounds with ELG1 DNA repair. purified firefly luciferase, luminescence counter-screen. Potency, µM (top dose mostly 57.5 µM), for the others: top-dose activity, negative = inhibition, usual class: inhibitors. 350 tested, 10% active. AID 624253, 2012; note: potency is the fitted concentration of half-maximal effect
* hit, by the source's call; i = inactive; ? = inconclusive; . = no result shown. Unless noted, calls come from the whole dose curve; as a rule, active = well fitted curve in the direction sought with a large enough effect; inconclusive = small, poorly fitted or top-dose-only effect, or another doubt; inactive = no such curve, though single readings can be large; an effect the other way counts as inactive or inconclusive. Unless noted, % is set by controls: 0 for no effect and ±100 for the full control effect.

SMILES | HT1080NT lethal | TDP1 cell noCPT | IL-1B inflam inh | DT40 TDP1 CPT | ELG1 DNA repair | HT1080 IDH1KD tx | ELG1 Luc conf | ELG1 MMS Luc | ELG1 5FU viab | ELG1 MMS cell | ELG1 unstim viab | others
Cc1ccc(CCNC(=O)C2CCC(=O)N(Cc3ccccc3F)C2)o1 (stereo not drawn) | -9.4% | -8.6% | i | -20.5% | ? | -6.4% | . | . | . | . | .
CCN(CC)S(=O)(=O)c1ccc2c(c1)N(CC(=O)Nc1ccc(C)cc1C)C(=O)C1CCCN21 (stereo not drawn) | . | ? | . | 7.3% | . | . | . | . | . | . | .
CC(O)[C@H]1CNC(=O)C(=O)N1CC1(c2ccccc2)CC1 (stereo partly drawn) | 11.6% | 12.4% | 14.4 | 3.4% | 18.1% | 13.4% | . | . | . | . | .
CCn1c(SCC(=O)N2CC(C)OC(C)C2)nc2c([nH]c3ccccc32)c1=O (stereo not drawn) | -2.5% | ? | -1.5 | -29.3% | 3.26µM* | -2.2% | 9.96µM* | -4.7% | ? | 19.9% | 6.2%
CC(=O)n1cc([C@@H]2C=C(C(=O)N3CCN(Cc4ccc5c(c4)OCO5)CC3)O[C@H](OCCCCO)C2)c2ccccc21 | -10.8% | ? | -51.9* | ? | 18.3µM* | -10.7% | ? | 7.7% | -5.5% | -15.8% | ? | ELG1 FLuc counter=-8.5%;FLuc biochem=-16.3%
Cc1cccc(C)c1NC(=O)Cn1c(=O)cc(C)c2c(C)nn(-c3cccc(Cl)c3C)c21 | . | -29.1% | . | -25.6% | . | . | . | . | . | . | .
O=C(c1ccc2c(Cl)c3c(nc2c1)CCCC3)N1CCN(c2cccc(C(F)(F)F)c2)CC1 | . | -11.6% | . | -9.0% | . | . | . | . | . | . | .
Cc1ccc(/C=C/c2onc(C)c2S(=O)(=O)N2CCC(C(=O)NCC(C)c3ccccc3)CC2)cc1 (stereo not drawn) | . | -23.5% | . | ? | . | . | . | . | . | . | .
O=C(Cn1cnc2ccccc21)Nc1ccc(SC(F)F)cc1 | -26.0% | 2.31µM* | -61.2* | 20.6µM* | 2.06µM* | ? | -1.1% | 1.58µM* | -4.1% | 1.77µM* | ?
CCOc1ccccc1N1CCN(CC(=O)NC(C)c2ccccc2)CC1 (stereo not drawn) | 8.4% | -21.3% | 14.8 | 2.4% | -13.4% | 6.5% | . | . | . | . | .
Cc1cc(=O)oc2cc(NC(=O)c3ccc(OC(F)F)cc3)ccc12 | ? | ? | -8.2 | -28.8% | ? | 27.2% | . | . | . | . | -2.0%
Cc1cccc(CNC(=O)c2ccc(NC(=O)C3=CSCCO3)cc2)c1 | 8.4% | ? | -1.9 | ? | ? | 5.6% | . | . | . | . | .
CC(=O)N1c2ccc(S(=O)(=O)NCCC(=O)NCc3ccc(N(C)C)cc3)cc2CC1C (stereo not drawn) | 3.6% | ? | -15.6 | ? | 4.61µM* | -1.2% | 12.5µM* | -16.2% | ? | 9.5% | 4.2%
COc1ccc(/C=C/c2onc(C)c2S(=O)(=O)N2CCC(C(=O)N3CCCCCC3)CC2)cc1 | -11.8% | ? | ? | ? | 2.59µM* | -15.3% | 3.15µM* | 15.8µM* | ? | -12.4% | -16.2%
CC(=O)c1ccc(NC(=S)N2CCN(c3ccccn3)CC2)cc1 | -1.9% | ? | 17.2 | ? | -10.3% | -3.9% | . | . | . | . | .
Cc1ccc(-c2nnc(SCC(=O)N/N=C/c3ccc(C(=O)O)cc3)n2C2CCCCC2)cc1 | -1.9% | 17.9% | -19.2 | -8.9% | 8.8% | -1.4% | . | . | . | . | .
COc1ccccc1NS(=O)(=O)c1cccc(C(=O)NCC(c2ccco2)N2CCCCC2)c1 (stereo not drawn) | 1.0% | ? | -7.2 | ? | ? | -6.1% | . | . | . | . | .
Cc1ccc(NC(=O)C2CCN(c3ncnc4c3nc3n4CCCCC3)CC2)cc1Cl | -11.6% | ? | ? | ? | 2.31µM* | -4.2% | 9.97µM* | 17.7µM* | ? | -13.7% | ? | ELG1 FLuc counter=-0.9%;FLuc biochem=-0.3%
CCOC(=O)c1c(C)nc2sc(C(=O)Nc3ccc(C(C)=O)cc3)c(N)c2c1-c1ccc(OC)cc1 | ? | ? | ? | ? | -20.9% | ? | . | . | . | . | .
COc1ccc(NC(=O)C2CCN(c3ncnc4c3nc3n4CCCCC3)CC2)cc1Cl | -26.8% | -25.2% | ? | ? | 1.83µM* | ? | 3.15µM* | ? | ? | ? | ? | ELG1 FLuc counter=7.5%;FLuc biochem=-4.3%
